# Source: the supplement of paper PMC7411054
# Key:
# Details in all cases: treatment time: 24 h
# HepG2-GM130-SQSTM1 [1] = experiment: lowest phenotypically active concentration; higher = less potent
# Procedure, shortened: (§1)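 Cells from fifteen gene-edited reporter lines (A549, HepG2 and WPMY1) were treated for 24 h at 0.3, 1, 3 or 9 µM and imaged live, four wells per condition. Features were normalised per well to solvent control wells. A condition deviated if ≥3 of 4 wells passed the 95th percentile of control Euclidean distances and was reproducible if its median replicate Pearson correlation beat the 95th percentile of non-replicates; phenotypic activity needed both.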
# WPMY1-CANX-COX4 [2] = experiment: as above
# Procedure, shortened: as §1
# A549-CANX-COX4 = experiment: phenotypically active (imaging signature differs from DMSO and reproducible) at any of 0.3-9 uM (binary (1 = active, 0 = inactive)); higher = active
# Procedure, shortened: as §1
# A549-TP53BP1-CLTA = experiment: as above
# Procedure, shortened: as §1
# HepG2-ACTB-RAB5A = experiment: as above
# Procedure, shortened: as §1
# HepG2-CANX-COX4 = experiment: as above
# Procedure, shortened: as §1
# HepG2-GM130-SQSTM1 [3] = experiment: as above
# Procedure, shortened: as §1
# HepG2-TP53BP1-CLTA = experiment: as above
# Procedure, shortened: as §1
# HepG2-TUBA1B-RELA = experiment: as above
# Procedure, shortened: as §1
# WPMY1-ACTB-RAB5A [4] = experiment: as above
# Procedure, shortened: as §1
# WPMY1-CANX-COX4 [5] = experiment: as above
# Procedure, shortened: as §1
# WPMY1-GM130-SQSTM1 [6] = experiment: as above
# Procedure, shortened: as §1
# WPMY1-TP53BP1-CLTA = experiment: as above
# Procedure, shortened: as §1
# WPMY1-TUBA1B-RELA [7] = experiment: as above
# Procedure, shortened: as §1
# WPMY1-ACTB-RAB5A [8] = experiment: lowest phenotypically active concentration; higher = less potent
# Procedure, shortened: as §1
# WPMY1-GM130-SQSTM1 [9] = experiment: as above
# Procedure, shortened: as §1
# WPMY1-TUBA1B-RELA [10] = experiment: as above
# Procedure, shortened: as §1
SMILES,lowest phenotypically active concentration (HepG2-GM130-SQSTM1 [1]) [µM],lowest phenotypically active concentration (WPMY1-CANX-COX4 [2]) [µM],phenotypically active (A549-CANX-COX4),phenotypically active (A549-TP53BP1-CLTA),phenotypically active (HepG2-ACTB-RAB5A),phenotypically active (HepG2-CANX-COX4),phenotypically active (HepG2-GM130-SQSTM1 [3]),phenotypically active (HepG2-TP53BP1-CLTA),phenotypically active (HepG2-TUBA1B-RELA),phenotypically active (WPMY1-ACTB-RAB5A [4]),phenotypically active (WPMY1-CANX-COX4 [5]),phenotypically active (WPMY1-GM130-SQSTM1 [6]),phenotypically active (WPMY1-TP53BP1-CLTA),phenotypically active (WPMY1-TUBA1B-RELA [7]),lowest phenotypically active concentration (WPMY1-ACTB-RAB5A [8]) [µM],lowest phenotypically active concentration (WPMY1-GM130-SQSTM1 [9]) [µM],lowest phenotypically active concentration (WPMY1-TUBA1B-RELA [10]) [µM]
Cc1nc(NC(=O)N2CCC[C@H]2C(N)=O)sc1-c1csc(C(C)(C)C)n1,3,9,0 (inactive),1 (active),1 (active),1 (active),1 (active),1 (active),1 (active),0 (inactive),1 (active),0 (inactive),1 (active),0 (inactive),,,
Cc1ccccc1N1C(=O)c2cc(S(N)(=O)=O)c(Cl)cc2NC1C (stereo unspecified) [metolazone],,,0 (inactive),0 (inactive),0 (inactive),0 (inactive),0 (inactive),0 (inactive),0 (inactive),0 (inactive),0 (inactive),0 (inactive),0 (inactive),0 (inactive),,,
N#Cc1c(NC(=O)c2cccc3ccccc23)sc2c1CCCC2,≤ 0.3,≤ 0.3,1 (active),1 (active),1 (active),1 (active),1 (active),1 (active),1 (active),1 (active),1 (active),1 (active),1 (active),1 (active),≤ 0.3,≤ 0.3,≤ 0.3
CN1CCN(C2=Nc3cc(Cl)ccc3Nc3ccccc32)CC1 [clozapine],,,0 (inactive),0 (inactive),0 (inactive),0 (inactive),0 (inactive),0 (inactive),0 (inactive),0 (inactive),0 (inactive),1 (active),0 (inactive),0 (inactive),,9,
COc1cc2nccc(Oc3ccc(NC(=O)NC4CC4)c(Cl)c3)c2cc1C(N)=O [lenvatinib],,,0 (inactive),0 (inactive),0 (inactive),0 (inactive),0 (inactive),0 (inactive),0 (inactive),1 (active),0 (inactive),0 (inactive),0 (inactive),0 (inactive),1,,
Clc1ccc2nsnc2c1NC1=NCCN1 [tizanidine],,,0 (inactive),0 (inactive),0 (inactive),0 (inactive),0 (inactive),0 (inactive),0 (inactive),0 (inactive),0 (inactive),0 (inactive),0 (inactive),0 (inactive),,,
